61 compounds from publication PMC4552634, “A New Set of Chemical Starting Points with Plasmodium falciparum Transmission-Blocking Potential for Antimalarial Drug Discovery” (PLoS ONE, 2015) can be followed below.

The whole screen tested about 13,000 compounds, of which about 3,200 (25%) showed an effect of 50% or more. The list shows a part of the results.

The term % Inhibition denotes the drop in the measured response relative to a control, in per cent.

This assay deals with P. falciparum stage V gametocytes. More on the design: BacTiter-Glo ATP luminescence viability of purified stage V gametocytes in 384-well plates, per cent inhibition versus DMSO. Conditions: 48 h, 5 µM; inhibitor.
Regarding `Cl.Oc1cccc(Nc2nc(NCC3CCCO3)c3ccccc3n2)c1` (stereo not shown) [TCMDC-123641], the “% Inhibition” value stood at -25.34%.
Turning to `Cc1nnc(-c2cccc(Nc3ccnc4cc(-c5nccs5)ccc34)c2)o1` [TCMDC-138335], the “% Inhibition” value was determined as 93.46%.
The same measure for `O=C(Nc1ccc2ccccc2c1)N1CCC(NCc2cccc([N+](=O)[O-])c2)CC1` [TCMDC-141278]: 22.21%.
For `COCC(C)n1c(SC(C)C(=O)Nc2cc([N+](=O)[O-])ccc2Cl)nc2ccccc2c1=O` (stereo not shown) [TCMDC-123709], the “% Inhibition” value was -35.25%.
The same measure for `CCCC(C)N(Cc1ccc(C(C)(C)C)cc1)C(=O)c1cccc(OC)c1` (stereo not drawn) [TCMDC-139783]: -10.58%.
The same measure for `O=C(CCN(Cc1ccco1)c1nc(-c2ccc(F)cc2)nc2ccccc12)NC1CC1` [TCMDC-124785]: -4.08%; for `NC1CCN(c2nc(NCCCc3ccc(O)cc3)nc(NCc3cccc4ccccc34)n2)CC1` [TCMDC-133393]: 0.2406%.
Consider `O=C(Cc1ccc(-c2ccccc2)cc1)N[C@H]1CCN(Cc2ccc(OCCCN3CCCCC3)cc2)C1` [TCMDC-141776], for which the “% Inhibition” value is on record as 70.4%.
The figure for `COc1cccc(OC(C)(C)c2nc(N[C@@H](C)c3ccccc3)c3cn[nH]c3n2)c1` [TCMDC-136619] is 13.05%; for `OC(CNc1ccnc(Nc2cccc(Cl)c2)n1)c1ccc(C(F)(F)F)cc1` (stereo not drawn) [TCMDC-136596] it is -49.28%.
As for `COc1cc2c(cc1NS(=O)(=O)c1ccc(OCc3ccc(Br)cc3)cc1)CCN(C1CCC1)CC2` [TCMDC-136020], the “% Inhibition” value is listed as 14.15%.
The same measure for `COc1ccc2nccc([C@@H](O)CN3CCC(NC(=O)C(c4cccs4)N4CCN(c5ccc(F)cc5)CC4)CC3)c2c1` (stereo partly shown) [TCMDC-141100]: 25.13%; for `COc1cc(C2CCN(CCCCNC(=O)c3ccc(NC(=O)c4ccc(Cl)c(Cl)c4)cc3)CC2)ccc1OC(C)C` [TCMDC-138286]: 111.4%.
The figure for `CC(C)CNC(=O)CN1C(=O)C(c2ccccc2)(c2ccccc2)N=C1N` [TCMDC-137006] is -9.905%.
Take `CCCCCCCN1CCC(NC(=O)Nc2ccnc3ccc(OC)cc23)C(CO)C1.O=C(O)C(=O)O` (stereo not shown) [TCMDC-139969]: the “% Inhibition” value came to -36.82%.
The figure for `CCC(CO)NCC(O)Cn1c2ccc(Br)cc2c2cc(Br)ccc21` (stereo not shown) [TCMDC-125710] is 27.72%.
For `COc1cccc(CN2CCCC(COC(c3ccc(F)cc3)c3ccc(F)cc3)C2)c1O` (stereo not drawn) [TCMDC-136038], the “% Inhibition” value amounted to -18.09%.
In the case of `O=C(Nc1cccc(C(F)(F)F)c1)NC1CCN(c2ccnc3cc(Cl)ccc23)C1` (stereo not drawn) [TCMDC-133406], the “% Inhibition” value stood at -28.21%.
Take `Nc1cccc(CNCc2cccc(-c3ccc(-c4nc5ccccc5[nH]4)s3)c2)c1.O=C(O)C(F)(F)F` [TCMDC-132926]: the “% Inhibition” value is -42.76%.
For the compound `CCc1cn2c3c(cc(C(=O)N[C@@H](Cc4ccccc4)[C@H](O)CNC4CCOCC4)cc13)N(C)S(=O)(=O)C2` [TCMDC-135394], the “% Inhibition” value was 4.179%.
The same measure for `Cc1nc2nc(N)nc(N)c2c(C)c1Cc1ccc(C#N)cc1` [TCMDC-137653]: -12.58%; for `Oc1ccc(CNCC2CCN(CC3CCCCC3)CC2)cc1` [TCMDC-141676]: -27.61%; for `Nc1nccc2ccc(-c3cccc(OCc4ccccc4)c3)cc12` [TCMDC-133430]: 24.46%.
The same measure for `CN(C)CCNC(=O)c1ccc(-c2ccc3c(Nc4ccccc4)c(C(N)=O)cnc3c2)cc1` [TCMDC-138672]: 14.13%.
The figure for `Cc1cccc2[nH]c(-c3ccc(-c4cccc(NC(=O)NCc5ccc(F)cc5)c4)cc3)nc12` [TCMDC-133303] is -66.9%; for `COc1ccc(C(=O)CCC(=O)N(CCSC(C)(C)C)Cc2ccc(-c3ccc(CNCCc4ccc(S(C)(=O)=O)cc4)cn3)cc2)cc1F` [TCMDC-141517] it is 33.86%; for `COc1cc(F)c2nccc([C@@H](O)CN3CCC(NCc4cc5c(cc4F)OCCO5)CC3)c2c1` [TCMDC-141570] it is 69.54%.
Regarding `O=C(NC1CCN(CCN2CCC(c3ccccc3C(F)(F)F)CC2)CC1)c1ccc(-c2ccc(Cl)cc2)cc1` [TCMDC-138809], the “% Inhibition” value is -39.81%.
The same measure for `CCOc1ccc2ccccc2c1C(=O)Nc1cc(C)nn1-c1nc(C)cc(=O)[nH]1` [TCMDC-124946]: -19.22%; for `Cc1ccc([N+](=O)[O-])cc1NC(=O)N(CC(O)c1ccccc1)C1CCCCC1` (stereo not shown) [TCMDC-123672]: 2.226%; for `COc1ccccc1NS(=O)(=O)c1cc(C(=O)Nc2ccc(N3CCOCC3)c(S(=O)(=O)Nc3ccccc3Cl)c2)ccc1Cl` [TCMDC-125591]: 13%.
The same measure for `Cc1[nH]c(C)c(-c2ccc(-c3ccccc3F)nc2)c(=O)c1Br` [TCMDC-135926]: 66.81%; for `NCc1ccc(CNCc2cccc(-c3cccc(-c4nc5ccc(F)cc5[nH]4)c3)c2)cc1` [TCMDC-132816]: 98.03%; for `COc1cc(NC(=O)/C=C/c2cccc3ccoc23)ccc1OCCN(C(C)C)C(C)C` [TCMDC-139958]: 3.846%.
Take `C=C[C@H]1CN(CCCCCCC)CC[C@H]1CCN(C)c1ccnc2ccc(OC)cc12.O=C(O)C(=O)O` [TCMDC-139276]: the “% Inhibition” value stood at 8.689%.
The figure for `CN1CC=C(c2c[nH]c3ccc(OCc4ccccc4)cc23)CC1` [TCMDC-132113] is -6.135%; for `Fc1ccc2[nH]c(-c3cccc(-c4cccc(CNCCN5CCNCC5)c4)c3)nc2c1` [TCMDC-132860] it is 97.72%; for `CCN(CC)CCCSc1ccc(-c2ccc(SCCCN(CC)CC)cc2)cc1` [TCMDC-131824] it is 99.62%.
As to `Cc1ccc(C(=O)N2CCc3cc4nccc(N5CCN6CCC[C@H]6C5)c4cc32)cc1` [TCMDC-140036], the “% Inhibition” value is listed as -10.33%.
With `CCCN(Cc1ccc(C)cc1)Cc1cc(=O)c2cc(Cl)ccc2[nH]1` [TCMDC-124741], the “% Inhibition” value came out at 52.71%.
`Cc1ccc(CN2CCCN(Cc3cccc(NC(=O)c4ccc(-c5ccccc5)cc4)c3)CC2)cc1C` [TCMDC-141851]: the “% Inhibition” value is -43.17%.
The figure for `CC(Sc1n[nH]c(-c2cccs2)n1)C(=O)c1c[nH]c2ccccc12` (stereo not shown) [TCMDC-125010] is 53.42%; for `Nc1cnc(C#Cc2cc3ncnc(N(CCN4CCOCC4)c4ccc(OCc5cccc(F)c5)c(Cl)c4)c3s2)cn1` [TCMDC-134752] it is 42.15%.
The same measure for `Cc1csc(-c2nc(NCCc3c(C)noc3C)ncc2-c2ccsc2)n1` [TCMDC-125354]: 34.89%.
Regarding `CCCCCC(C)C(C)c1cc(O)c2c(c1)OC(C)(C)CC2c1cc[n+]([O-])cc1` (stereo not shown) [TCMDC-131347], the “% Inhibition” value is 15.63%.
Regarding `c1cc(CNCCc2ccncc2)cc(-c2cccc(-c3nc4ccccc4[nH]3)c2)c1` [TCMDC-132858], the “% Inhibition” value was found to be 84.49%.
The same measure for `Cc1cc2nc(-c3ccc(/C=C/C(=O)NC4CCN(Cc5ccccc5)CC4)cc3)[nH]c2cc1C` [TCMDC-140434]: 78.1%; for `OC(CN(Cc1ccccc1)Cc1ccccc1)Cn1c2ccc(Cl)cc2c2cc(Cl)ccc21` (stereo not shown) [TCMDC-125720]: 14.45%; for `CCCCCN1CCCC1CNS(=O)(=O)c1cccc(C(=O)Nc2cccc(C(F)(F)F)c2)c1` (stereo not shown) [TCMDC-133686]: -82.32%.
For the compound `CCN(CCCN1CCCCC1)c1cc(C)nc(Nc2cc(F)cc(F)c2)n1` [TCMDC-132450], the “% Inhibition” value is 49.02%.
The figure for `NCC(NC(=O)c1ccc(-c2c[nH]c3ncccc23)s1)c1ccccc1` (stereo not shown) [TCMDC-134154] is -44.12%; for `COc1ccc(C(=O)NCc2ccc(N)nc2C)cc1Nc1ncc(-c2cccc(N(C)C)c2)cn1` [TCMDC-132420] it is -21.32%.
On to `Cc1ccc2nc(C)cc(NN=Cc3cccc(F)c3)c2c1` [TCMDC-142066], for which the “% Inhibition” value is 30.79%.
Take `CCCC1(NC[C@@H](O)[C@H](Cc2ccccc2)NC(=O)c2cc(NCC)cc(N3CCCCS3(=O)=O)c2)CCCC1` [TCMDC-135261]: the “% Inhibition” value was 38.92%.
The same measure for `O=C(Nc1ccc(OC2CCN(Cc3ccc(F)cc3)C2)cc1)c1cccs1` (stereo not drawn) [TCMDC-133753]: 15.26%.
With `CCN(CC)CCCNCc1ccc(-c2ccc(C(F)(F)F)cc2)cc1` [TCMDC-141087], the “% Inhibition” value worked out at 65.86%.
The same measure for `CC(C)C[C@@H](C(=O)N[C@@H](CCCCNC(=O)OCc1ccccc1)C(=O)Nc1nccs1)[C@H](C)N(O)C=O` [TCMDC-137184]: -15.37%; for `CCc1ccc(S(=O)(=O)Nc2cccc(CCN3CCC(N4CCCCC4)CC3)c2)cc1` [TCMDC-134077]: 77.96%; for `Cc1cccc2nc(-c3ccc(-c4cccc(CNCC5CCCO5)c4)cc3)[nH]c12.O=C(O)C(F)(F)F` (stereo not shown) [TCMDC-133098]: -5.371%.
For the compound `CC(C)C(C(=O)Nc1ccc2c(c1)OCO2)c1ccc(Cl)cc1` (stereo not drawn) [TCMDC-125398], the “% Inhibition” value is reported as 78.19%.
Take `Cc1ccc(OC2CCN(CCCCC3(C)C(=O)Nc4ccccc43)CC2)cc1` (stereo not shown) [TCMDC-140795]: the “% Inhibition” value is on record as -17.97%.
